Experimental data as given in PubChem BioAssay AID743314 (Broad Institute, 2014).
Potency and affinity values are given separately. Results filed as inconclusive are left out. Activity calls are given as the source filed them.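 Rule for the calls: active = fitted half-maximal concentration no higher than twice the top tested dose, in every repeat run; inconclusive = repeat runs disagree, poor fit, or flat partial inhibition; inactive = the rest.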

What follows are molecules tested against Endoplasmic reticulum aminopeptidase 1 (Homo sapiens) (UniProt Q9NZ08) (assay: inhibition of human ERAP1 enzyme activity – biochemical, cherry-pick, set 2, plate reader, dose response (AID 743314)). Conditions: Recombinant ERAP1, Leu-AMC fluorescence, 60 min; series mostly up to 11 µM.
Chain of Endoplasmic reticulum aminopeptidase 1 (Homo sapiens) (Q9NZ08 whole entry, looked up): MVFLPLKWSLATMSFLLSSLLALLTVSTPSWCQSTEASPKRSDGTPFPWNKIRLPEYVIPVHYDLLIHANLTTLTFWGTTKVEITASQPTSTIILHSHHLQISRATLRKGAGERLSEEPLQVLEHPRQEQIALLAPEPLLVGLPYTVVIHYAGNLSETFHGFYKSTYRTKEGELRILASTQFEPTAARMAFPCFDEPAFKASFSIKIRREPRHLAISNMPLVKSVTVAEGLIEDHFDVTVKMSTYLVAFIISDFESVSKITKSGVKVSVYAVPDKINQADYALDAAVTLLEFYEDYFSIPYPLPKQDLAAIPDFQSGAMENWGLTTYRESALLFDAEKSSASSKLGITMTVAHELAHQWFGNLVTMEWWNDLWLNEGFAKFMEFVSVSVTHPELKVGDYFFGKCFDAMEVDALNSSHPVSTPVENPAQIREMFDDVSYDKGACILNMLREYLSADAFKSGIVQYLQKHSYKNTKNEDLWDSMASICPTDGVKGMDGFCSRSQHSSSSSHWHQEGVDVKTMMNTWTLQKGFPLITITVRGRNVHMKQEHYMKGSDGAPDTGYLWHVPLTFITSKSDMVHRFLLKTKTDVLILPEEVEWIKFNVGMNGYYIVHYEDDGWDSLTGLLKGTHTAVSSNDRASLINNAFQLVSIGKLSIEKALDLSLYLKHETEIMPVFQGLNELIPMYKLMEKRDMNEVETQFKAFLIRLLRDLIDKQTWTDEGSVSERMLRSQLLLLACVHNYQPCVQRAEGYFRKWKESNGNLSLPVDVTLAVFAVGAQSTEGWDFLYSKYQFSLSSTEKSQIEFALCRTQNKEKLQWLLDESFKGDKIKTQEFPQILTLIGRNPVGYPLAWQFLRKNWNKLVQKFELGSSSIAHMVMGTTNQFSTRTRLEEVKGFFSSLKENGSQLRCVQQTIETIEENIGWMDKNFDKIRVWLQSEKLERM

outcome, inactive:
CCC(C)N(C(=O)COC(=O)c1nc2nc(C)cc(C)n2n1)C1CCS(=O)(=O)C1 (configuration not stated)
C[C@@H]1CCCCO[C@H](CN(C)C)[C@H](C)CN([C@@H](C)CO)C(=O)c2cc(NS(=O)(=O)c3ccc(Cl)cc3)ccc2O1
COc1ccc(-c2cc(=O)oc3cc(OC(C)C(=O)NC(Cc4c[nH]c5ccc(O)cc45)C(=O)O)ccc23)cc1 (configuration not stated)
C[C@H](CO)N1C[C@H](C)[C@H](CN(C)Cc2ccc(C(=O)O)cc2)Oc2c(NC(=O)Nc3ccccc3)cccc2C1=O
COc1ccc(CN(C)C[C@H]2OCCCC[C@H](C)Oc3ccc(NS(=O)(=O)c4cccs4)cc3C(=O)N([C@@H](C)CO)C[C@@H]2C)cc1
C[C@@H]1CN([C@H](C)CO)C(=O)c2cccc(NC(=O)Nc3ccc(C(F)(F)F)cc3)c2O[C@H]1CN(C)C
C[C@H](CO)N1C[C@H](C)[C@@H](CN(C)C)Oc2c(NC(=O)Nc3ccc(C(F)(F)F)cc3)cccc2C1=O
CCOc1ccc(NC(=O)C2CCCN2C(=O)Oc2ccccc2)cc1 (configuration not stated)
CN(C)C(=O)c1cccc(-c2ccc3c(c2)[C@H]2[C@H](CCN2Cc2nccs2)[C@@H](CO)N3)c1
CN(CC(=O)Nc1ccccc1C(F)(F)F)C(=O)CSc1nnc(-c2ccncc2)n1C
O=C(CC1CC1)N1[C@H](CO)[C@H](c2ccccc2)C12CN(Cc1cc(F)ccc1F)C2
C[C@@H]1CN([C@H](C)CO)C(=O)Cc2cc(NC(=O)Nc3cccc4ccccc34)ccc2O[C@H]1CN(C)Cc1ccc(C(=O)O)cc1
